Hit rate of the full screen: of about 140,000 compounds, about 240 (0.17%) were called active. A call without a number means that no potency is given here. Inconclusive results (about 9%) are left out. Calls come from the whole dose curve; as a rule, active = well fitted inhibition curve with a large enough effect; inconclusive = small, poorly fitted or top-dose-only effect; inactive = no such curve, though single readings can be large or run the other way. The full list was thinned out, with actives kept by preference.
Test: Primary qHTS assay for inhibitors of alpha-synuclein gene (SNCA) expression; note: nearly all actives have a fitted effect of over 45% in size
Settings: HEK-293 SNCA-luciferase knock-in, luminescence, 24 h; series mostly up to 57.2 µM
Source text: Assay Submitter (PI): Daniel R. Scoles Ph.D.
Department of Neurology, University of Utah, Salt Lake City, Utah
Accumulation of alpha-synuclein is a main underlying pathological feature of Parkinson's disease (PD) and alpha-synucleinopathies, for which lowering expression of the alpha-synuclein gene (SNCA) is a potential therapeutic avenue. Using a cell-based luciferase reporter of SNCA expression we performed a quantitative high throughput screen (qHTS) of 155,885 compounds in dose response. The screening assay was generated using genome editing to insert the luciferase gene downstream and in frame of the SNCA gene in HEK-293 cells (1). A viability counterscreen using GF-AFC was used to eliminate cytotoxic and false positive compounds. After in silico analysis (clustering, removal of frequent hitter nuisance chemotypes), inhibitor compounds from the primary screen were selected for follow up and re-tested at 11-doses in the SNCA-luc cells (luciferase and GF-AFC confirmation), and in CMV-luc expressing cell line to flag general transcriptional repressors.
Described herein are the results of the primary screen for SNCA inhibitors; decrease in luciferase signal (inhibition of the SNCA gene expression) is the desired output for this assay.
1. Dansithong, W., Paul, S., Scoles, D. R., Pulst, S. M., and Huynh, D. P. (2015) Generation of SNCA Cell Models Using Zinc Finger Nuclease (ZFN) Technology for Efficient High-Throughput Drug Screening. PLoS ONE 10, e0136930.
SEQUENCE No. (e.g., 1, 2, 3, etc.); […] (e.g., Cells, Incubation, Reagent, etc.); VALUE; DESCRIPTION
1; Cells; 4 uL; Dispense 1500 HEK-293-SNCA-luc cells/well into Greiner 1536-well white / solid bottom tissue culture treated plate. The plate was covered with metal lids with gas-exchange holes.
2; Incubate; 24 hours; Incubate at 37C, 5% CO2, 95% RH.
3; Compounds; 23 nL; Compounds and controls were transferred via a Kalypsys Pin Tool (Wako USA) equipped with a 1536-slotted pin array. The plate was covered with metal lids with gas-exchange holes.
4; Incubate; 24 hours; Incubate at 37C, 5% CO2, 95% RH.
5; Dispense; 1 uL; Dispense Gly-Phe-7-amino-4-trifluoromethylcoumarin (GF-AFC, prepared at 125 uM in PBS) was added. The plate was covered with metal lids with gas-exchange holes.
6; Incubate; 30 min; Incubate at 37C, 5% CO2.
7; Detector; Fluorescence; Measure fluorescence with ViewLux microplate reader (PerkinElmer) equipped with 405/10 excitation and 540/25 emission filters.
8; Dispense; 3 uL; Dispense ONE-Glo ([…]) lucifase detection reagent was added to each well. Plates were covered with metal lids with gas-exchange holes.
9; Incubate; 15 min; Incubate at room temperature.
10; Detector; Luminescence; Measure luminescence with ViewLux microplate reader (PerkinElmer) equipped with clear filters.
NOTES (numbers refer to sequence above)
1; HEK-293-SNCA-luc were cultured and suspended in phenol-red free DMEM (4.5 g/L glucose, 25 mM HEPES, cat #21063 (Thermo)).
3; Compounds were added to the assay plate in an 11-point intra plate dose response, 1:3 titration in DMSO with a final concentration range of […]. Vehicle-only plates, with DMSO being pin-transferred to every well, were inserted at the beginning of screening runs to confirm expected assay performance. Activity was normalized to wells containing medium only (-100% activity, full inhibition) and SNCA-luc cells treated with DMSO vehicle control (0% activity), contained on the same plate as test samples.
10; Signals were analyzed, and dose-response curves were fit using the Hill equation. Compounds in curve classes -1.1, -1.2, -2.1, -2.2 in the SNCA-luc assay were considered active. Compounds were eliminated from further consideration if also active (curve class -1.1, -1.2, -1.3, -1.4, -2.1, -2.2, -2.3, -2.4) in the GF-AFC cytotoxicity assay.
With COc1ccc(CC(=O)NC2CCN(c3cc(-c4ccccc4)[nH]n3)CC2)cc1 the Potency was “inactive”. In the case of Cc1ccc(CNC(=O)c2ccc3c(c2)CN(Cc2cccnc2Cl)CCO3)cc1, the Potency is reported as “inactive”. With CCN(CC)Cc1ccc2c(c1)CN(C(=O)Cc1c[nH]c3ccccc13)CCO2 the Potency was “inactive”. In the case of CC1(C)[C@H](Cc2cc(CC3CCCCC3)on2)C[C@@H]1NC1CCOCC1, the Potency is reported as “inactive”. With O=C1CC2(CCN(C(=O)C3CCCN3C(=O)Cc3ccccn3)CC2)Oc2ccccc2N1 (centres undefined) the Potency was “inactive”. In the case of C=CCN(C)C(=O)[C@@H](C)C1CC[C@@]2(C)Cc3sc(NS(=O)(=O)c4ccc(Cl)cc4)nc3[C@@H](C)[C@@H]2[C@H]1O (some centres undefined), the Potency is reported as “inactive”. In the case of COc1ccc(CN2CCN(c3ccccc3)CC2C)c(OC)c1OC (centres undefined), the Potency is reported as “inactive”. With N#Cc1cccc(-c2c(C(=O)NCCc3ccccc3)nc3sccn23)c1 the Potency was “inactive”. In the case of COCCN1C(=O)N(C)C(=O)C12CCN(Cc1cc(F)ccc1F)C2 (centres undefined), the Potency is reported as “inactive”. For C[C@@H](O)[C@H](N)C(=O)N1CCc2onc(-c3cccc4ccccc34)c2C1, the Potency was “inactive”. In the case of COc1ccc(NC(=O)[C@@H]2C[C@@H](c3ccc(F)cc3)N(CCOc3ccccc3)C2)cn1, the Potency is reported as “inactive”. For Cc1ccccc1-c1ccnc(-c2nnc(C)n2C(C)C)c1, the Potency was “inactive”. With Cc1cccc(CN2CCC3(Cc4ccccc4CNC3=O)C2)c1 (centres undefined) the Potency was “inactive”. For Oc1ccccc1CN1CCOC[C@H]1c1ncc(-c2ccc(C(F)(F)F)cc2)[nH]1, the Potency was “inactive”. For CC(=O)c1cnc2ccc(-c3cc(Cl)c(O)c(Cl)c3)nc2c1NC1CCC(CN(C)C)CC1 (centres undefined), the Potency was 27 nM (active). With CCCCn1c(=O)c(C(=O)N2CCN(C(=O)c3ccccc3)CC2)nc2cccnc21 the Potency was “inactive”. For CCOc1ccccc1C(=O)Nc1ccc2c(c1)N(C)C(=O)c1ccccc1S2, the Potency was “inactive”. With COc1ccccc1NC(=O)Cn1c(-c2ccc(F)cc2)nc(C)c(CCO)c1=O the Potency was “inactive”. For Cc1ccc([S+](=O)([O-])N2CCN(C(=O)c3nc4cccnc4n(C4CCCC4)c3=O)CC2)cc1, the Potency was “inactive”. With COc1ccc(Nc2cnc3ccc(-c4ccc(OC)nc4)nn23)cc1 the Potency was “inactive”. In the case of CC(=O)N1CCN(C(=O)C2CCCN2Cc2ccc(-c3cc(C)cc(C)c3)cc2)CC1 (centres undefined), the Potency is reported as “inactive”. With O=C(NCc1ccccc1)C1CCN(c2nccc(Nc3ccccc3Cl)n2)CC1 the Potency was “inactive”. In the case of Cn1cccc1C(=O)N1C[C@@H](COc2ccccc2)[C@H](C(N)=O)C1, the Potency is reported as “inactive”. In the case of O=C1NCCc2[nH]c(-c3ccncc3)cc21, the Potency is reported as 3410 nM (active). With COc1cccc(CCC(=O)N2CCCN(S(C)(=O)=O)c3ccccc32)c1 the Potency was “inactive”. For c1ccc(CNC[C@H]2Cn3cc(-c4ccccc4)nc3CO2)cc1, the Potency was “inactive”. In the case of CCOc1ccccc1C(=O)N1CCC(Cc2nc(-c3ccccc3)no2)CC1, the Potency is reported as “inactive”. With COCC(=O)N1CC(C(=O)NCCc2ccccn2)C2(CCOCC2)C1 (centres undefined) the Potency was “inactive”. In the case of Cc1nnc(-c2cc(-c3ccccc3)ccn2)n1CCc1ccccc1, the Potency is reported as “inactive”. For COc1ccc(Cl)cc1NC(=O)N1CCCC(Cn2cnc3cccnc32)C1 (centres undefined), the Potency was “inactive”. For CCOc1ccc(N(CC)C(=O)C2CCN(S(=O)(=O)c3cccc4nonc34)CC2)cc1, the Potency was “inactive”. With CCN1CCN(C(=O)c2ccc3nnc(-c4ccc(OC(F)(F)F)cc4)n3c2)CC1 the Potency was “inactive”. In the case of COc1ccc(-c2cc(N3CCCC(NC(=O)c4cccc(Cl)c4)C3)n[nH]2)cc1 (centres undefined), the Potency is reported as “inactive”. For COc1ccccc1-c1[nH]nc2ncc(-c3cccc(CO)c3)nc12, the Potency was “inactive”. For COc1cccc(CNC(=O)c2cc(-c3cccnc3)nc3c2cnn3C)c1, the Potency was “inactive”. For Cc1ccc(C(=O)N2CCC(N3CC4CC(C3)[C@H]3CCCC(=O)N3C4)CC2)s1 (some centres undefined), the Potency was “inactive”. With CCN1C(=O)c2ccccc2Sc2ccc(NC(=O)Cc3ccc(OC)cc3)cc21 the Potency was “inactive”. With O=C1NCCCCCN(C(=O)Cc2ccccc2)[C@@H]2C[C@@H](C(=O)N3CCc4ccccc4C3)C[C@H]12 the Potency was “inactive”. In the case of CC(C)(C)C(=O)N1CCc2nc(-c3ccc(Cl)cc3)nc(-c3ccccc3)c2C1, the Potency is reported as “inactive”. For O=C1[C@@H]2C[C@@H](O)CN2C2(CN(C3CCC3)C2)C(=O)N1Cc1ccccc1, the Potency was “inactive”. In the case of O=C1NC2(Cc3ccccc31)CN([S+](=O)([O-])c1ccccc1)C2, the Potency is reported as “inactive”. For CN(C)CCc1c[nH]c2ccc(Cn3cncn3)cc12, the Potency was 2710 nM (active). For O=C(NCCc1ccccn1)c1ccc2c(c1)N(S(=O)(=O)c1ccccc1)CC2, the Potency was “inactive”. With CCOc1cccc(CNC(=O)CC2CCCCN(Cc3ccccc3)C2=O)c1 (centres undefined) the Potency was “inactive”. For CS(=O)(=O)N(Cc1ccccn1)C1CN(C(=O)NCCc2ccccc2)C1, the Potency was “inactive”. In the case of COCCN1C[C@H]2CN(C)c3ccccc3[C@@H]2N(C(=O)CC2CCCC2)CCC1=O, the Potency is reported as “inactive”. In the case of O=C(C1CCC1)N1CCC(O)(c2csc(CN3CCc4ccccc4C3)n2)CC1, the Potency is reported as “inactive”. With COc1ccccc1CCC(=O)N1C[C@H](N)C[C@H]1C(=O)NC(C)C the Potency was “inactive”. In the case of COc1ccccc1-c1cc(C(=O)NCCSC)nn2cccc12, the Potency is reported as “inactive”.

Source: PubChem BioAssay AID1671194 (National Center for Advancing Translational Sciences (NCATS), 2021)
Potency is the fitted concentration of half-maximal effect.
